Screening results from PubChem.
The sample as a whole holds a higher share of hits than the screen did.
IDE exosite FP – exo-site inhibitors of human insulin-degrading enzyme; P14735; purified IDE, FL-6b probe fluorescence polarization; active compounds read low; z-score at 20 µM; 17,000 compounds, 6.3% hits;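 active means z-score of -3 or lower, meaning strong loss of probe binding signal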;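 further: His-tagged human IDE residues 42-1019 made in E. coli with 30 nM FL-6b probe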
Target sequence (P14735 42-1019 limits assumed): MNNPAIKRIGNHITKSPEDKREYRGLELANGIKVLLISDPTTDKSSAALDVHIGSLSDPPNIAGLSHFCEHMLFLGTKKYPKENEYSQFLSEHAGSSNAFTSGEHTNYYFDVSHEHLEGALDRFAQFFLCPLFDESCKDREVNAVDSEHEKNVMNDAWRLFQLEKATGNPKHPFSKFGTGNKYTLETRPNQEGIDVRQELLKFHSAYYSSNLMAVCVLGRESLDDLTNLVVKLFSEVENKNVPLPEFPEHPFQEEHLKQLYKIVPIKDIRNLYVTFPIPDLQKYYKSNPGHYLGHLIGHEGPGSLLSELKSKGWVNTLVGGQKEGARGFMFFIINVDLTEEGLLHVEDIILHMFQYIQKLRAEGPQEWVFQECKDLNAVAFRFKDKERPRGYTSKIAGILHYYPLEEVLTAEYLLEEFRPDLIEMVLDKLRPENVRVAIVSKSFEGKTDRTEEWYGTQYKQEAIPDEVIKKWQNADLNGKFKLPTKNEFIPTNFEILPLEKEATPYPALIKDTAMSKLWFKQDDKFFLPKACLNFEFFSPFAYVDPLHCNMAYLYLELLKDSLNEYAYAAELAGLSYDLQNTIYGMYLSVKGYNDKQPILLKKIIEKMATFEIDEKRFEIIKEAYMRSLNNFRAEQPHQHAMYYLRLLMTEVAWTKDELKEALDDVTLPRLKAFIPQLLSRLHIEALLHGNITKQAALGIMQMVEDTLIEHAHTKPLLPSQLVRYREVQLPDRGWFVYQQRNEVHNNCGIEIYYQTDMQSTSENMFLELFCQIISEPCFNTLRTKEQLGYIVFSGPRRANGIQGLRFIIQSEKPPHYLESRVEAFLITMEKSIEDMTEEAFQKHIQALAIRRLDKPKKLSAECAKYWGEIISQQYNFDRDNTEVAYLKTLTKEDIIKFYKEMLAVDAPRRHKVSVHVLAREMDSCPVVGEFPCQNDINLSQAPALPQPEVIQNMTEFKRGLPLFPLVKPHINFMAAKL
An asterisk follows results filed as active.

SMILES	IDE exosite FP
CCC(=O)NC[C@@H]1[C@H](c2ccccc2)[C@@H](CO)N1C(=O)C1CCC1	-0.46
O=C(C[C@H]1CC[C@@H](NC(=O)c2ccc(F)cc2)[C@H](CO)O1)NCCc1ccccc1	3.6
Cn1cnc(S(=O)(=O)N2CCCCN3[C@@H](CO)[C@@H](c4ccc(-c5cccc(F)c5)cc4)[C@@H]3C2)c1	-4.6*
CO[C@@H]1CN(C)C(=O)c2cc(NC(=O)c3ccc(Oc4ccccc4)cc3)ccc2OC[C@@H](C)NC[C@H]1C	-14*
Cc1ccccc1-c1ccc([C@@H]2[C@@H](CO)N3C(=O)CN(C(=O)c4cccnc4)C[C@H]23)cc1	-3
N#C[C@@H]1[C@H](c2ccccc2)[C@H](CO)N1C(=O)CCN1CCCCC1	0.92
N#C[C@@H]1[C@@H](c2ccccc2C2=CCCC2)[C@@H](CO)N1C(=O)NC1CCCCC1	-0.05
CCC(=O)N1CCCCN2[C@H](CO)[C@@H](c3ccc(/C=C/c4ccccc4)cc3)[C@H]2C1	-2.6
COc1ccccc1-c1ccc(C2[C@H]3CNC[C@@H]2N3Cc2nccs2)cc1 (stereo partly drawn)	-2.3
COc1ccc2c3c([nH]c2c1)[C@@H](CO)N(C)CC31CCN(C(=O)CN(C)C)CC1	1.1
CN1C(=O)c2cc(NC(=O)Cc3cccs3)ccc2OC[C@@H]2O[C@@H](CC(=O)NCCCN3CCOCC3)CC[C@H]21	-1
CS(=O)(=O)Nc1ccc2c(c1)[C@@H]1C[C@@H](CC(=O)NCCc3ccccc3)O[C@H](CO)[C@@H]1O2	0.96
O=C(C1CCOCC1)N1CC(=O)N2[C@@H](CO)[C@@H](c3ccc(-c4ccccc4F)cc3)[C@@H]2C1	-2.4
O=C(CN1CCOCC1)N1CCCCN2[C@H](C1)[C@@H](c1ccc(C#Cc3ccccc3)cc1)[C@@H]2CO	-6.6*
O=C1CN(S(=O)(=O)Cc2ccccc2)C[C@@H]2[C@H](c3ccc(C#Cc4ccccc4)cc3)[C@H](CO)N12	-3.5*
CC(=O)N1[C@H](CO)[C@@H](c2ccc(-c3ccccc3F)cc2)C12CN(CC1CCOCC1)C2	-1.2
CCCC(=O)N1CCC2(CC1)CN(Cc1ccc(Cl)cc1)[C@@H](CO)c1[nH]c3cc(OC)ccc3c12	-1.7
COc1ccc(C#Cc2ccc([C@@H]3[C@@H](CO)N4CCCCN(S(=O)(=O)c5ccccc5)C[C@H]34)cc2)cc1	5.6
COCC(=O)N1CCCCN2[C@H](C1)[C@H](c1ccc(C#Cc3ccccc3)cc1)[C@@H]2CO	-10*
CNC[C@H]1OCc2cnnn2CCCC(=O)N([C@H](C)CO)C[C@H]1C	-2.2
O=C(Nc1ccc(F)cc1)N1CC(=O)N2[C@H](CO)[C@H](c3ccc(-c4ccccc4)cc3)[C@H]2C1	-5.5*
COc1cccc(NC(=O)N2CC(=O)N3[C@@H](CO)[C@@H](c4ccc(Br)cc4)[C@@H]3C2)c1	-0.29
CN(C)C(=O)c1ccc(-c2ccc([C@@H]3[C@H](C#N)N(C(=O)C4CCC4)[C@H]3CO)cc2)cc1	2.6
O=C(c1cccnc1)N1CC(=O)N2[C@@H](CO)[C@@H](c3ccc(-c4ccccc4F)cc3)[C@@H]2C1	0.48
O=C(c1cnccn1)N1CC(=O)N2[C@@H](CO)[C@H](c3ccc(-c4ccc(F)cc4)cc3)[C@@H]2C1	1.3
SMILES	IDE exosite FP
O=C(CN1CCOCC1)N1CCCCN2[C@H](C1)[C@H](c1ccc(Br)cc1)[C@@H]2CO	-1.2
Cc1ccccc1-c1ccc([C@H]2[C@@H](CO)N3CCCCN(C(=O)Nc4ccc(F)cc4)C[C@@H]23)cc1	-1.6
OC[C@@H]1[C@H](c2ccc(C#CC3CCCC3)cc2)[C@H]2CN(CCC(F)(F)F)CCCCN12	2.5
O=C(Nc1ccc(F)cc1)N1CC(=O)N2[C@H](CO)[C@H](c3ccc(C#Cc4cccnc4)cc3)[C@H]2C1	0.58
O=C(CN1CCOCC1)N1CCCCN2[C@@H](CO)[C@H](c3ccc(-c4ccccc4F)cc3)[C@@H]2C1	-0.34
Cc1ccccc1-c1ccc([C@H]2[C@H](CO)N3CCCCN(C(=O)Nc4ccc(F)cc4)C[C@@H]23)cc1	-2.4
CS(=O)(=O)N1CCCCN2[C@H](CO)[C@@H](c3ccc(-c4cccc(C#N)c4)cc3)[C@@H]2C1	1.5
C[C@H]1CN([C@@H](C)CO)C(=O)CCCn2nncc2CO[C@@H]1CN(C)C(=O)c1cc(-c2ccccc2)on1	-1
O=C(c1cnccn1)N1CC(=O)N2[C@H](CO)[C@@H](c3ccc(C#CCc4ccccc4)cc3)[C@H]2C1	-2.4
COc1ccc(C(=O)Nc2ccc3c(c2)C(=O)N(C)[C@H]2CC[C@@H](CC(=O)NCC4CC4)O[C@@H]2CO3)cc1	0.56
COc1ccccc1-c1ccc([C@@H]2[C@@H](CO)N(C(=O)CN(C)C)[C@H]2C#N)cc1	-15*
